Experimental findings from PubChem BioAssay (NCI) are described below.

The nature of assay [1]: NCI Yeast Anticancer Drug Screen. Data for the rad50 strain (AID 155).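 Note: 0% = growth of vehicle-only cultures of the same strain.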 The conditions noted are these: S. cerevisiae rad50 strain growth inhibition; at 50.0 µM; hits give high values. The gist of the method:
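Relative growth inhibition (compound vs vehicle) was measured in yeast with a defined repair-gene alteration.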

A short description of assay [2]: NCI Yeast Anticancer Drug Screen. Data for the mec2-1 strain (AID 157). The conditions noted are these: S. cerevisiae mec2-1 strain, at 50.0 µM, hits give high values. The essentials:
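Readout is yeast growth inhibition, normalised to vehicle-treated controls, in the mec2-1 strain exposed to compound.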

Assay [3] can be described thus: NCI Yeast Anticancer Drug Screen. Data for the sgs1 mgt1 strain (AID 161).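 Note: 0% = growth of cultures given vehicle only.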 Conditions: S. cerevisiae sgs1 mgt1 strain, at 50.0 µM, hits give high values. The gist of the method: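 Percent growth inhibition was derived by comparing compound-exposed mutant yeast with vehicle-exposed cultures. The strain carries alterations in DNA damage repair.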
Assay [4] is described as follows: NCI Yeast Anticancer Drug Screen. Data for the cln2 rad14 strain (AID 165).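 Note: 0% = growth equal to vehicle treated cultures.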 Conditions: S. cerevisiae cln2 rad14 strain, at 50.0 µM, hits give high values. The essentials:
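Relative to vehicle controls, growth inhibition of compound-treated cln2 rad14 yeast was recorded.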

Assay [5] in a line: NCI Yeast Anticancer Drug Screen. Data for the bub3 strain (AID 167). Conditions: S. cerevisiae bub3 mutant strain, at 50.0 µM, hits give high values. The gist of the method: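 Screening used yeast with an engineered genetic alteration affecting cell cycle control. Compound-exposed cultures were compared with vehicle cultures, and reduced growth was taken as inhibition.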
A short description of assay [6]: NCI Yeast Anticancer Drug Screen. Data for the mlh1 rad18 strain (AID 175). The conditions noted are these: S. cerevisiae mlh1 rad18 strain growth inhibition; at 50.0 µM; hits give high values. The essentials:
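Test agents were incubated with a yeast strain of defined genotype (DNA damage repair defect). Inhibition of growth was derived by comparison with vehicle-exposed cultures.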

The panel holds about 79,000 compounds, 15% with a hit somewhere; the sample as a whole holds those more often. A number with no mark means an inactive call. The source made the active and inactive calls. Cut-off read from the data, not from the text of the source: active = growth inhibition above about 70%; inactive = the rest.

Turning to `O=C(O)CC(NC(=O)CP(=O)(O)O)C(=O)O` (stereo not given), the growth inhibition in assay [1] is -9.4%; in assay [2] it was -21.9%; in assay [3], -10.6%; in assay [4], 2%; in assay [5] it was -8.5%; in assay [6] it was -13.1%.

For the molecule `Cc1ccc(C(CCCl)OC(C)C)cc1` (stereo not given), the growth inhibition in assay [1] was 7%; in assay [2], 7.35%; in assay [3], 22%; in assay [4], 25.2%; in assay [5], 22.6%; in assay [6], 17.8%.

In the case of `CC(C)(O)C(C)(O)C#CC(C)(O)C(C)(C)O` (stereo not given), the growth inhibition in assay [1] was -2.65%; in assay [2] it was 1.2%; in assay [3], 1.3%; in assay [4], -15.2%; in assay [5] it was 2.5%; in assay [6] it was 6.75%.

Consider `C=CCc1cc2c(cc1COC(C)=O)OCO2`, for which the growth inhibition in assay [1] was -35.7%; in assay [2] it was -17.9%; in assay [3] it was -15.4%; in assay [4], -36.5%; in assay [5], -10.6%; in assay [6], -28%.

For the molecule `Cc1cn(C2OC3COC2C3O)c(=O)[nH]c1=O` (stereo not given), the growth inhibition in assay [1] is -20.8%; in assay [2], 0.55%; in assay [3] it was 10.7%; in assay [4], 27.2%; in assay [5], -6%; in assay [6], -4.75%.

As to `CC(=O)C1CC=C(C)CC1` (stereo not given), the growth inhibition was -6.8% in assay [1]; -9.55% in assay [2]; 15.8% in assay [3]; 14.6% in assay [4]; -2.85% in assay [5]; 2.6% in assay [6].

`CC(C)CCC[C@@H](C)[C@H]1CC[C@H]2[C@@H]3CC=C4C[C@@H]([n+]5ccccc5)CC[C@]4(C)[C@H]3CC[C@]12C`: the growth inhibition was -2.45% in assay [1]; -9.8% in assay [2]; 0.95% in assay [3]; 8.15% in assay [4]; -14.1% in assay [5]; -7.55% in assay [6].

For the molecule `CCOC(=O)C12CCC(C(=O)OCC)(CC13OCCO3)C1(C2)OCCO1`, the growth inhibition in assay [1] was 11.1%; in assay [2], 9.95%; in assay [3] it was 10%; in assay [4] it was 5.55%; in assay [5] it was 7.35%; in assay [6], 15.9%.

For the molecule `NC(Cc1c[nH]c2ccc(F)cc12)C(=O)O` (stereo not given), the growth inhibition in assay [1] was -4.35%; in assay [2] it was -17.5%; in assay [3] it was -29.8%; in assay [4], -37%; in assay [5], -14.4%; in assay [6], 4.15%.

With `CCC(C)(C)c1ccc(OCCO)cc1`, the growth inhibition in assay [1] was -29.2%; in assay [2] it was -29.4%; in assay [3] it was -20.8%; in assay [4], -12.9%; in assay [5], -19.2%; in assay [6], -23.4%.

Turning to `CC(C)(C)c1cc(Br)c(O)c(CN(Cc2cc(C(C)(C)C)cc(Br)c2O)C2CCCCC2)c1`, the growth inhibition in assay [1] is 16.1%; in assay [2], -24.9%; in assay [3], -34.2%; in assay [4], -14.2%; in assay [5], -35.2%; in assay [6] it was 1.35%.

With `CSc1ncc2c(n1)-c1ccccc1OC2N1CCCCC1` (stereo not given), the growth inhibition in assay [1] is 9.8%; in assay [2], 13.7%; in assay [3] it was 7.4%; in assay [4] it was -3.45%; in assay [5] it was 23.4%; in assay [6], 38.7%.

Turning to `O=S(=O)(O)c1cccc(/C(=N\Nc2ccccn2)c2ccccn2)c1`, the growth inhibition was 44% in assay [1]; 25.9% in assay [2]; 59.8% in assay [3]; 40.5% in assay [4]; 51.5% in assay [5]; 45.4% in assay [6].

As for `NC(=O)c1n[nH]n(-c2ccccc2)c1=O`, the growth inhibition in assay [1] is -13.2%; in assay [2] it was -5.35%; in assay [3] it was -7.75%; in assay [4], 0.15%; in assay [5], -19.9%; in assay [6], 3.85%.

`O=C1C=CSc2ccccc2N1`: the growth inhibition in assay [1] was -2.4%; in assay [2], 2.5%; in assay [3], -2.15%; in assay [4], 4.4%; in assay [5], 2.45%; in assay [6] it was 4.5%.

In the case of `CC(=O)Nc1ccc(NC(=O)c2cccc3ccccc23)cc1`, the growth inhibition in assay [1] is -5.1%; in assay [2], 13%; in assay [3], 13.8%; in assay [4], -12.8%; in assay [5], 35.4%; in assay [6], 32.1%.

For `OCc1ccncc1`, the growth inhibition is -5.85% in assay [1]; -13.2% in assay [2]; -9.65% in assay [3]; -47.4% in assay [4]; 10.4% in assay [5]; -2.05% in assay [6].

On to `CC1(C)OCC2OC(O)C(OS(=O)(=O)c3ccc([N+](=O)[O-])cc3)C2O1` (stereo not given), for which the growth inhibition in assay [1] is -5.5%; in assay [2], -2.55%; in assay [3] it was -0.5%; in assay [4], -33%; in assay [5] it was -10.9%; in assay [6], -30.3%.

Regarding `COC(=O)/C(=N\NC(N)=O)C(C#N)c1ccccc1` (stereo not given), the growth inhibition in assay [1] is -12.5%; in assay [2], -1.85%; in assay [3], -5.75%; in assay [4] it was -29.9%; in assay [5] it was 6.7%; in assay [6], -4.8%.

Regarding `Cn1cnc([N+](=O)[O-])c1Sc1nc2ccccc2[nH]1`, the growth inhibition in assay [1] is -16.4%; in assay [2] it was -10.3%; in assay [3], -12.2%; in assay [4], 3.65%; in assay [5], -30.6%; in assay [6], -19.1%.

As to `CNC(=O)c1ccccc1C`, the growth inhibition in assay [1] is -1.15%; in assay [2], -6%; in assay [3], -6.9%; in assay [4] it was -33.3%; in assay [5] it was 6.55%; in assay [6] it was 0.35%.

Turning to `Cc1cc(-c2cscn2)c(O)c([N+](=O)[O-])c1`, the growth inhibition in assay [1] is 3.05%; in assay [2], 3.9%; in assay [3], 27.2%; in assay [4] it was 12.4%; in assay [5], 1.5%; in assay [6], 7.6%.

Turning to `C[N+]1(C)C2C=CCC1CSC2` (stereo not given), the growth inhibition was 4.55% in assay [1]; 0.15% in assay [2]; -3.8% in assay [3]; 3.65% in assay [4]; 2.75% in assay [5]; 12.8% in assay [6].

For `O=C(O)CCC(=O)c1ccc2c3c1CCCC3CC2` (stereo not given), the growth inhibition in assay [1] was 52.8%; in assay [2] it was 51.5%; in assay [3] it was 48.5%; in assay [4] it was 29%; in assay [5] it was 17.2%; in assay [6], 70.7% (active).

For `O=C(Nc1ccccc1)Oc1ccc(C2CCCCC2)cc1`, the growth inhibition in assay [1] was 14.7%; in assay [2] it was 22.1%; in assay [3], 8.2%; in assay [4], 0.95%; in assay [5], 23.3%; in assay [6], 54.6%.

`COC(=O)c1sc(N2CCCC2)nc1N`: the growth inhibition is -4.95% in assay [1]; 9.95% in assay [2]; 6.4% in assay [3]; -1.3% in assay [4]; 11.4% in assay [5]; -1.85% in assay [6].

Turning to `O=C(Cc1ccccc1)N/N=C\Cc1ccccc1`, the growth inhibition is -4.85% in assay [1]; 22.8% in assay [2]; 20.8% in assay [3]; -14.1% in assay [4]; -2.35% in assay [5]; 2.25% in assay [6].

As for `COc1ccccc1Nc1nc2c([nH]1)c(=O)n(C)c(=O)n2C`, the growth inhibition in assay [1] is -33.9%; in assay [2] it was -15.2%; in assay [3] it was -41.9%; in assay [4], -32.8%; in assay [5], -4%; in assay [6], -5.85%.

`CC(=O)OC1(C#N)CC2OC1C1N=NN(C(=O)OC(C)(C)C)C21` (stereo not given): the growth inhibition in assay [1] was 18.2%; in assay [2] it was 2.15%; in assay [3] it was 4.8%; in assay [4], 21.8%; in assay [5], 16.1%; in assay [6], 19.2%.

As for `Nc1nc(SCC(=O)O)[nH]c(=O)c1N`, the growth inhibition in assay [1] is -16.2%; in assay [2] it was 30.1%; in assay [3], -1.7%; in assay [4], 6.25%; in assay [5] it was -0.25%; in assay [6], 2.7%.

As to `O=C1NC(=O)C2(CCN(Cc3ccccc3)CC2)N1c1ccccc1`, the growth inhibition in assay [1] was 8.95%; in assay [2] it was 0.1%; in assay [3], -5.1%; in assay [4], 6%; in assay [5], 13.3%; in assay [6], 3.15%.

Regarding `O=[N+]([O-])c1ccc(Sc2ccc([N+](=O)[O-])cc2)cc1`, the growth inhibition in assay [1] was 2.35%; in assay [2], 1.45%; in assay [3], 8%; in assay [4], 22.6%; in assay [5] it was -0.1%; in assay [6], 11.3%.

Regarding `Cc1cccc[n+]1C1CCc2ccccc2C1=O` (stereo not given), the growth inhibition was 1.5% in assay [1]; 10.7% in assay [2]; 17.4% in assay [3]; -23.1% in assay [4]; -21.3% in assay [5]; 4% in assay [6].

With `Cc1cccc(C)c1NC(=O)Nc1cccc(Cl)c1`, the growth inhibition in assay [1] is 6.3%; in assay [2], 15.6%; in assay [3] it was 7.7%; in assay [4], -0.5%; in assay [5] it was 11%; in assay [6], -0.8%.

In the case of `CCOC(=O)c1cnc2cc3c(cc2c1Nc1ccc2c(c1)OCO2)OCO3`, the growth inhibition in assay [1] was 12.4%; in assay [2], 13.3%; in assay [3], 6.85%; in assay [4], 3.6%; in assay [5] it was 0%; in assay [6] it was 20%.

`CC1=NN(C(=O)Cc2ccccc2)C(=O)/C1=C\c1ccccc1O`: the growth inhibition in assay [1] is -10.1%; in assay [2] it was -39%; in assay [3], -43.2%; in assay [4], -5.7%; in assay [5], -26.2%; in assay [6], -39.9%.

Consider `CN(C)c1c([N+](=O)[O-])cc2[nH]cnc2c1[N+](=O)[O-]`, for which the growth inhibition in assay [1] was 21.2%; in assay [2], 12.2%; in assay [3], 13.3%; in assay [4], -2.9%; in assay [5] it was 19.4%; in assay [6], 13.7%.

With `O=[N+]([O-])c1ccc(/C=C/c2cc(-c3ccccc3)nc3ccc4ccccc4c23)cc1`, the growth inhibition is -11.1% in assay [1]; 5.1% in assay [2]; 9.9% in assay [3]; 3.2% in assay [4]; -11.9% in assay [5]; 4.5% in assay [6].

For `C=CC(=O)OCCCS(=O)(=O)[O-].C=CC(=O)OCCCS(=O)(=O)[O-].NC1CCCCC1N.[Pt+4]`, the growth inhibition is 3.05% in assay [1]; -7.75% in assay [2]; -4.25% in assay [3]; 37.5% in assay [4]; 14.1% in assay [5]; 9.75% in assay [6].

As for `O=C1c2ccccc2C(=O)N1C1(C(=O)NC2(C(=O)O)CCCC2)CCCC1`, the growth inhibition in assay [1] is -2.5%; in assay [2], -7.8%; in assay [3], -37.8%; in assay [4], 2.6%; in assay [5] it was -38.1%; in assay [6], -8.6%.
